In PubChem BioAssay (NCATS):
Values joined by “and” are separate entries in the source; they are usually repeats but may differ in a detail not shown here. Identical values can stand only once. Inconclusive results are not listed. Active and inactive are the calls of the source. Unless noted, the call rests on the fitted dose curve; in most records, active means well fitted curve in the direction sought with a large enough effect; inconclusive means small, poorly fitted or top-dose-only effect, or another doubt; inactive means no such curve, though single readings can be large; an effect the other way counts as inactive or inconclusive.

Columns and labels:
[1] = Stat Signaling Pathway (AID 446; active means well fitted curve in either direction with a large enough effect, not every such curve was filed as active;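 further: ME-180 cervical cancer cells given 40 pM IL-6 alongside compound; SIE-controlled beta-lactamase reporter measured as 460/530 nm FRET emission ratio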)
Method in brief: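 IL-6/STAT signaling read in ME-180 cells via an SIE beta-lactamase reporter. Stimulus was 40 pM IL-6 (its AC50) for 5 hrs, so both activation and inhibition register.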

[2] = biological target: Glucocorticoid receptor (Homo sapiens) (UniProt P04150); assay: GR-GFP Redistribution (AID 450;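 active means compounds whose dose series gives a full or clear partial fitted curve of increased nuclear translocation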; further: potency means the concentration at half of the fitted maximal effect); settings: U2OS GR-GFP nuclear translocation, laser cytometry, 2 h
Sequence of Glucocorticoid receptor (Homo sapiens) (P04150 whole entry, looked up, the tested form may be a part): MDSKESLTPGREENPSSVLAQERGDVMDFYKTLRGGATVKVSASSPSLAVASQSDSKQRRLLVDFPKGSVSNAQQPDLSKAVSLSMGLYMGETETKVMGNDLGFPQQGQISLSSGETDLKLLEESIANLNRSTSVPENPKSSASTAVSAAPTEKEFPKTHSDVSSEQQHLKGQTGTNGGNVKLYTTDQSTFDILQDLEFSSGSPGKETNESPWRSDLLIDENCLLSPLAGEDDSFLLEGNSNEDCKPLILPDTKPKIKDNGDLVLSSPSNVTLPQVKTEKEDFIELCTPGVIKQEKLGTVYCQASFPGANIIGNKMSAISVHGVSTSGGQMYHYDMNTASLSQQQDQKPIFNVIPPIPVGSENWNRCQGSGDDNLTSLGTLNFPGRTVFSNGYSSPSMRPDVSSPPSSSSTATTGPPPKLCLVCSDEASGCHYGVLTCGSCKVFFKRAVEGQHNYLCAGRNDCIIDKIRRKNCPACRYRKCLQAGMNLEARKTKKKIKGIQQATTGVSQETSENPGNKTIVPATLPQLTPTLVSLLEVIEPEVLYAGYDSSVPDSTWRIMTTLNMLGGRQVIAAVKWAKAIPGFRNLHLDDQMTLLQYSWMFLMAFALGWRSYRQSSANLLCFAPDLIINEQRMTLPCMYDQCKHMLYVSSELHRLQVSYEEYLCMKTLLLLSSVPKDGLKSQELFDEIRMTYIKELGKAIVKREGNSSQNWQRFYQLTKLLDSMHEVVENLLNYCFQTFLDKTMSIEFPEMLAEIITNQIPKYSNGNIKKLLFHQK

[3] = biological target: Glucocorticoid receptor (Homo sapiens) (UniProt P04150); assay: GR-EFC Redistribution (AID 451; calls by dose curve; further: potency means the concentration at half of the fitted maximal effect); settings: CHO-K1 GR-EFC translocation, beta-gal luminescence, 2 h
Method in brief: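 CHO-K1 cells stably expressing nuclear-localized β-gal enzyme acceptor and GR fused C-terminally to the enzyme donor fragment; ligand-driven nuclear translocation restores β-gal by complementation. Compounds titrated up to 46 uM final, 2 h at 37 °C; luminescence read.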

[4] = biological target: 3',5'-cyclic-AMP phosphodiesterase 4B (Homo sapiens) (UniProt Q07343); assay: qHTS Assay for Inhibitors of PDE-IV (AID 607; active means well fitted activation curve with a large enough effect in the main read-out, with a control signal flat, not every such curve was filed as active)
Sequence of 3',5'-cyclic-AMP phosphodiesterase 4B (Homo sapiens) (Q07343 whole entry, looked up): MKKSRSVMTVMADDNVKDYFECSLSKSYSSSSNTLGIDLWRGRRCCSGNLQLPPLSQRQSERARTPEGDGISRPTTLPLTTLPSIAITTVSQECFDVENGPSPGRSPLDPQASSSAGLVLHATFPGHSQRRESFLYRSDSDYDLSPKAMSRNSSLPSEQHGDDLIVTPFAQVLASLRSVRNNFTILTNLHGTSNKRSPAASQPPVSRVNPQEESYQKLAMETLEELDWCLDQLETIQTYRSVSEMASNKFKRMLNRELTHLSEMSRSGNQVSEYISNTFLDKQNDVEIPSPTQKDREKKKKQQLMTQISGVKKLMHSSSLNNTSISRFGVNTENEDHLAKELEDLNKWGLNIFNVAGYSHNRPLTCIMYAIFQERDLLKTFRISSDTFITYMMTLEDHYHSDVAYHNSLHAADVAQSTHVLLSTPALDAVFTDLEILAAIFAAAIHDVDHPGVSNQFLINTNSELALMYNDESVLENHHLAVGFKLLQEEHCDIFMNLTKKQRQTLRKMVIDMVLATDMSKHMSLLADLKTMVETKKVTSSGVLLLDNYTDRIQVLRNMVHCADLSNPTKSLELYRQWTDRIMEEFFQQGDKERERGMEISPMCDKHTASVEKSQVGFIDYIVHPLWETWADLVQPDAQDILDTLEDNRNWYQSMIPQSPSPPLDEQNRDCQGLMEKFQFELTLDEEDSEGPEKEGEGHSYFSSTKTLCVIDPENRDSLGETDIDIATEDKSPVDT
Method in brief: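 Live HEK293 cells with a modified cyclic nucleotide-gated (CNG) channel report intracellular cAMP via membrane-potential dye fluorescence (ex 535/em 590 nm). Endogenous PDE-IV was targeted. Compounds were tested at up to 22.9 uM final; RO 20-1724 100 uM served as control.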

[5] = Cell Viability - N2a (AID 540); further: nearly all actives have a fitted effect of over 45% in size
Method in brief: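 Luminescent ATP signal (CellTiter-Glo, 20 min at room temperature) served as the viability read-out after N2a cells were treated with compounds for 40 hours at 37 °C. Concentration-response data were fitted to the Hill equation for AC50.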

[6] = Cell Viability - NIH 3T3 (AID 541); further: nearly all actives have a fitted effect of over 25% in size; further: potency means the concentration at half of the fitted maximal effect
Method in brief: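 Luminescent ATP signal (CellTiter-Glo) served as the viability read-out after NIH 3T3 cells were exposed to compounds over a concentration range for 40 hr at 37 °C. Hill-equation modelling of concentration-response data gave AC50.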

[7] = Cell Viability - HUV-EC-C (AID 542); further: nearly all actives have a fitted effect of over 35% in size
Method in brief: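 qHTS cytotoxicity: HUV-EC-C, 1000 cells/well, 5 hr settle, compound 40 hr 37 °C, CellTiter-Glo, luminescence. AC50 via Hill equation.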

[8] = Cell Viability - H-4-II-E (AID 543); further: nearly all actives have a fitted effect of over 35% in size; further: potency means the concentration at half of the fitted maximal effect
Method in brief: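 Luminescent ATP signal (CellTiter-Glo) served as the viability read-out, with cytotoxicity seen as a concentration-dependent ATP drop. Cells were treated for 40 hours in complete medium. AC50 values derive from Hill-equation modelling.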

[9] = Cell Viability - SH-SY5Y (AID 544); further: nearly all actives have a fitted effect of over 55% in size
Method in brief: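 Luminescent ATP read-out (CellTiter-Glo) measures loss of viable SH-SY5Y neuroblastoma cells after 40 hr compound exposure at 37 °C. AC50 values derive from standard Hill modelling of qHTS concentration-response data.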

[10] = Cell Viability - Renal Proximal Tubule (AID 545); further: nearly all actives have a fitted effect of over 40% in size
Method in brief: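 Primary rat renal proximal tubule cells (1000/well) were treated with compounds for 40 hr at 37 °C in complete medium. Intracellular ATP was measured by CellTiter-Glo luminescence, and AC50 values came from Hill-equation fits of concentration-response data.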

[11] = Cell Viability - Mesenchymal (AID 546);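 further: cells exposed to compound for 40 hours before reading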
Method in brief: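 Normal human renal glomerulus-derived kidney mesenchymal cells, 1000 per well in complete medium, were treated with compounds for 40 hr at 37 °C. Viability was read as intracellular ATP by CellTiter-Glo luminescence; AC50 values came from Hill-equation fits of qHTS concentration-response data.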

[12] = Cellular Toxicity (caspase-3) HepG2 (AID 654);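 further: cells exposed to compound for 16 hours before reading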
Method in brief: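 Cells plated 5 hr at 37 °C, compound added, incubated 16 hr at 37 °C. Caspase-Glo 3/7 reagent followed, 20 min at room temperature, then luminescence read. Activation scored as signal increase; AC50 from Hill fit.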

[13] = Cellular Toxicity (caspase-3) Jurkat (AID 655);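 further: cells exposed to compound for 16 h at 37 °C before reading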
Method in brief: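 Jurkat cells (5000/well) in complete medium were treated with compounds for 16 hr at 37 °C, then Caspase-Glo 3/7 luminescence was read after 20 min at room temperature. Data normalized to DMSO (basal) and 100 uM tamoxifen (100%); AC50 from Hill fit.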

[14] = Cellular Toxicity (caspase-3) HUV-EC-C (AID 656)
Method in brief: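 HUV-EC-C endothelial cells, 1000/well, were pre-incubated 5 hr at 37°C, then exposed to compounds for 16 hr at 37°C. Caspase-Glo 3/7 luminescence was read after 20 min at room temperature. AC50 came from Hill fits, normalized to DMSO and 100 uM tamoxifen.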

[15] = Cellular Toxicity (caspase-3) SHSY5Y (AID 657)
Method in brief: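 SH-SY5Y human neuroblastoma cells (1500/well) were treated with compounds for 16 h at 37 °C, then Caspase-Glo 3/7 luminescence was read after 1 h at room temperature. Data normalized to DMSO and 10 uM staurosporine; AC50 from Hill fits.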

[16] = Cellular Toxicity (caspase-3) BJ (AID 658)
Method in brief: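 Luminescent aminoluciferin-substrate cleavage reports caspase 3/7 activity in normal human BJ fibroblasts after 16 hr compound exposure at 37 °C. Normalized to DMSO (basal) and 10 uM staurosporine (100%); AC50 from Hill fit of concentration-response.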

[17] = Cellular Toxicity (caspase-3) MRC-5 (AID 659)
Method in brief: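 Luminescence from caspase-cleaved aminoluciferin substrate (Caspase-Glo 3/7, 1 hr RT) reports caspase 3/7 activity in MRC-5 lung fibroblasts after 16 hr compound exposure. Normalized to DMSO basal and 10 uM staurosporine as 100%; AC50 from Hill fits.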

[18] = Cellular Toxicity (caspase-3) Mesangial (AID 660);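 further: combined caspase 3 and 7 activity read by Caspase-Glo luminescence; cells exposed to compound for 16 h before the caspase read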
Method in brief: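 Mesangial cells, 1000/well, 5 h settle at 37 °C; compound 16 h, 37 °C; Caspase-Glo 3/7 reagent 20 min RT; luminescence. Norm.: DMSO = 0%, tamoxifen 100 uM = 100%. AC50, Hill fit.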

[19] = Cellular Toxicity (caspase-3) SK-N-SH (AID 661)
Method in brief: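 Human neuroblastoma SK-N-SH, 1500 cells/well, 5 hr pre-incubation, then compound 16 hr, 37 °C. Caspase-Glo 3/7 reagent, 1 hr RT, luminescence. Norm. to DMSO/10 uM staurosporine; Hill-fit AC50.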

[20] = Cellular Toxicity (caspase-3) H-4-II-E (AID 663);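 further: cells exposed to compound for 16 hr before readout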
Method in brief: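 Luminescence from caspase-cleaved aminoluciferin substrate, read 20 min after reagent addition, reports caspase 3/7 activation in rat H-4-II-E cells after 16 hr compound exposure. Normalized to DMSO (basal) and 100 uM tamoxifen (100%); AC50 from Hill fits.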

Measured: Potency

Nc1nc2c(ncn2COCCO)c(=O)[nH]1
inactive: [1] | [2] > 46 µM and > 20.6 µM | [3] > 46 µM and > 20.6 µM | [4]

NC(=O)c1cnccn1
inactive: [1] | [2] > 46 µM | [3] > 46 µM | [5] | [6] | [7] | [8] | [9] | [10] | [11] | [4] | [12] | [13] | [14] | [15] | [16] | [17] | [18] | [19] | [20]

NC[C@H](O)c1ccc(O)c(O)c1
inactive: [1] | [2] > 46 µM | [3] > 46 µM | [4]

O=c1[nH]cnc2[nH]ncc12
inactive: [1] | [2] > 46 µM | [3] > 46 µM | [5] | [6] | [7] | [8] | [9] | [10] | [11] | [4] | [12] | [13] | [14] | [15] | [16] | [17] | [18] | [19] | [20]

N=c1nc(N2CCCCC2)cc(N)n1O
inactive: [1] | [2] > 46 µM and > 20.6 µM | [3] > 46 µM and > 20.6 µM | [4]

Nc1nc2ccc(OC(F)(F)F)cc2s1
inactive: [1] | [2] > 46 µM and > 20.6 µM | [3] > 46 µM and > 20.6 µM | [4]

CCCC(CCC)C(=O)O
inactive: [1] | [2] > 46 µM | [3] > 46 µM | [5] | [6] | [7] | [9] | [10] | [11] | [4] | [12] | [13] | [14] | [15] | [16] | [17] | [18] | [19]

NC(N)=NC(=O)c1nc(Cl)c(N)nc1N
inactive: [1] | [2] > 46 µM and > 20.6 µM | [3] > 46 µM and > 20.6 µM | [5] | [6] | [7] | [10] | [11] | [4] | [12] | [13] | [14] | [15] | [16] | [17] | [18] | [19] | [20]

Nc1ccc(S(=O)(=O)Nc2ccnn2-c2ccccc2)cc1
inactive: [1] | [2] > 46 µM and > 20.6 µM | [3] > 46 µM and > 20.6 µM | [4]

Cc1ccc(N(CC2=NCCN2)c2cccc(O)c2)cc1
inactive: [1] | [2] > 46 µM and > 20.6 µM | [3] > 46 µM and > 20.6 µM | [4]

C[C@]12CCC(=O)C=C1CC[C@@H]1[C@@H]2[C@@H](O)C[C@@]2(C)[C@H]1CC[C@]2(O)C(=O)CO
inactive: [1]

N#Cc1ccc(C(c2ccc(C#N)cc2)n2cncn2)cc1
inactive: [1] | [2] > 20.6 µM | [3] > 20.6 µM | [4]

CCOC(=O)C1=C[C@@]2(CC)CCCN3CCc4c(n1c1ccccc41)[C@H]32
inactive: [1] | [2] > 46 µM and > 20.6 µM | [3] > 46 µM and > 20.6 µM | [4]

CC(=O)Oc1ccccc1C(=O)O
inactive: [1] | [2] > 46 µM | [3] > 46 µM | [5] | [6] | [7] | [8] | [9] | [10] | [11] | [4] | [12] | [13] | [14] | [15] | [16] | [17] | [18] | [19] | [20]

Clc1cccc(Cl)c1NC1=NCCN1
inactive: [1] | [2] > 46 µM and > 20.6 µM | [3] > 46 µM and > 20.6 µM | [4]

CCOC(=O)C1=C[C@]2(CC)CCCN3CCc4c(n1c1ccccc41)[C@@H]32
inactive: [1] | [2] > 20.6 µM

Cn1cnc([N+](=O)[O-])c1Sc1ncnc2nc[nH]c12
active: [6] 3.98 µM | [8] 0.631 µM
inactive: [1] | [2] > 46 µM and > 20.6 µM | [3] > 46 µM and > 20.6 µM | [7] | [4] | [12] | [13] | [14] | [15] | [16] | [17] | [18] | [19] | [20]

Cc1ccccc1C(OCCN(C)C)c1ccccc1 (stereo not drawn)
inactive: [1] | [2] > 20.6 µM

O=C1CCc2cc(OCCCCc3nnnn3C3CCCCC3)ccc2N1
inactive: [1] | [2] > 46 µM and > 20.6 µM | [3] > 46 µM | [4]

Cc1cnc(NC(=O)C2=C(O)c3ccccc3S(=O)(=O)N2C)s1
inactive: [1] | [2] > 46 µM and > 20.6 µM | [3] > 46 µM

CC(C[N+](C)(C)C)OC(N)=O (stereo not drawn)
inactive: [1] | [2] > 20.6 µM

NS(=O)(=O)c1cc2c(cc1Cl)NC=NS2(=O)=O
not listed: [1] | [2] | [3] | [4]
inactive: all other assays above
